The text below walks through data of PubChem BioAssay (NCI).

The panel holds about 83,000 compounds, 20% with a hit somewhere; the sample as a whole holds those more often.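 In brief: 96-well plates, 48 h treatment, single concentration, percent growth endpoint.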 A number with no mark means an inactive call. The source made the active and inactive calls. Rule for the calls: active = growth percent below 10; inactive = the rest.

The subject of this test is KM12 colon. Nature of the test: NCI-60 one-dose screen, 48 h (100 = growth as untreated, 0 = no growth, -100 = all killed). Conditions: 10 µM unless noted.
Turning to `C[C@]1(CO)C[C@@H](O)C[C@]2(C)[C@@H]1CC[C@@]13C[C@@H]4[C@@H](C[C@H]12)[C@]4(C)C3`, the growth was 109%.

On to `NC(=O)c1cc(I)ccc1NC(=O)COc1ccccc1`, for which the growth was 19.9%. `Cc1ccc(N(CSc2ccc(Cl)cc2)CSc2ccc(Cl)cc2)cc1`: the growth is 18.4%.

Consider `COc1cccc(OC)c1OC(=O)c1ccccc1`, for which the growth was 109%. Consider `COc1cc(-c2nc(SC(C)C)nc(Nc3cccc(C)c3)c2C#N)cc(OC)c1OC`, for which the growth is 110%.

For the compound `Cc1ccc(S(=O)(=O)N2CCc3ccc(O)c4c3C2CCc2ccccc2-4)cc1` (centres undefined), the growth is 95.2%.

For `COc1cc(CNCCCN2C(=O)c3ccc4c5c(ccc(c35)C2=O)C(=O)N(CCCNCc2cc(OC)c(OC)c(OC)c2)C4=O)cc(OC)c1OC`, the growth was -86.9% (active).

In the case of `COC(=O)c1ccc(C(=O)Nc2ccccc2N)cc1`, the growth is 86.3%. Take `COc1c(Cl)ccc2c(-c3nc4cc(Cl)c(F)cc4s3)cc(=O)oc12`: the growth is 79.4%.

Regarding `COc1ccc(-c2nc3sc(C)nn3c2-c2nc3cc(C)c(C)cc3[nH]2)cc1`, the growth is 103%. With `COc1cc(/C=C/C(=O)C(=Cc2ccc(F)c(F)c2)C(=O)/C=C/c2ccc(O)c(OC)c2)ccc1O` the figure was 1.53% (active); with `O=C1/C(=C/c2ccc(Cl)cc2)N=C(c2ccccc2)N1CCc1cccs1`, 99.2%.

With `CC(C)(C)CC(C)(C)N(CSc1ccc(Cl)cc1)CSc1ccc(Cl)cc1`, the growth is 33.5%. Turning to `NC1=NC(c2ccccc2OS(=O)(=O)c2ccc(Br)cc2)n2c(nc3ccccc32)N1` (centres undefined), the growth is 100%.
